Test results reported in the supplement of paper PMC11732987, “Enantioselective OTUD7B fragment discovery through chemoproteomics screening and high-throughput optimisation” (Communications Chemistry, 2025).

Legend:
Assay in all cases: log2 ratio of Biotin-Ahx-Ub-VS probe labelling (fragment/DMSO); higher = less target engagement (more negative = stronger competition), active = hit call of the paper (q ≤ 0.05, log2 ratio ≤ -1)
Settings in all cases: compound concentration: 200 uM; treatment time: 3 h
OTUD6B = target: T1, OTUD6B (UniProt Q8N6M0)
T1 sequence (whole entry): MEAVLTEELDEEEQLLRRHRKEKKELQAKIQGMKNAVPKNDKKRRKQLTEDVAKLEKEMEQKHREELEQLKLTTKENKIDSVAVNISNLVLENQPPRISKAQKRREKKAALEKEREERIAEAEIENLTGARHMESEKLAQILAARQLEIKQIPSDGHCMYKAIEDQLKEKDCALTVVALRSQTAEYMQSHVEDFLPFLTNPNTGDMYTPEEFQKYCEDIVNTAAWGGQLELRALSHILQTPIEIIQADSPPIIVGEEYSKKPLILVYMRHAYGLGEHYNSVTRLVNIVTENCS
In short: (§1)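 Each value is an average log2 ratio of fragment to vehicle, tested by unpaired t-test. The underlying Spectronaut label-free quantities were global-median-normalised, and only proteins with ≥2 unique peptides were included. Triplicate HEK293T lysate samples (495 µg) were exposed to fragment at 200 µM or vehicle for 3 h, then to Biotin-Ahx-Ub-VS at 0.5 µM final for 1 h, before NeutrAvidin enrichment of labelled DUBs, LysC and trypsin digestion, and diaPASEF LC-MS/MS.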

OTUD7B = target: T2, OTUD7B (UniProt Q6GQQ9)
T2 sequence (whole entry): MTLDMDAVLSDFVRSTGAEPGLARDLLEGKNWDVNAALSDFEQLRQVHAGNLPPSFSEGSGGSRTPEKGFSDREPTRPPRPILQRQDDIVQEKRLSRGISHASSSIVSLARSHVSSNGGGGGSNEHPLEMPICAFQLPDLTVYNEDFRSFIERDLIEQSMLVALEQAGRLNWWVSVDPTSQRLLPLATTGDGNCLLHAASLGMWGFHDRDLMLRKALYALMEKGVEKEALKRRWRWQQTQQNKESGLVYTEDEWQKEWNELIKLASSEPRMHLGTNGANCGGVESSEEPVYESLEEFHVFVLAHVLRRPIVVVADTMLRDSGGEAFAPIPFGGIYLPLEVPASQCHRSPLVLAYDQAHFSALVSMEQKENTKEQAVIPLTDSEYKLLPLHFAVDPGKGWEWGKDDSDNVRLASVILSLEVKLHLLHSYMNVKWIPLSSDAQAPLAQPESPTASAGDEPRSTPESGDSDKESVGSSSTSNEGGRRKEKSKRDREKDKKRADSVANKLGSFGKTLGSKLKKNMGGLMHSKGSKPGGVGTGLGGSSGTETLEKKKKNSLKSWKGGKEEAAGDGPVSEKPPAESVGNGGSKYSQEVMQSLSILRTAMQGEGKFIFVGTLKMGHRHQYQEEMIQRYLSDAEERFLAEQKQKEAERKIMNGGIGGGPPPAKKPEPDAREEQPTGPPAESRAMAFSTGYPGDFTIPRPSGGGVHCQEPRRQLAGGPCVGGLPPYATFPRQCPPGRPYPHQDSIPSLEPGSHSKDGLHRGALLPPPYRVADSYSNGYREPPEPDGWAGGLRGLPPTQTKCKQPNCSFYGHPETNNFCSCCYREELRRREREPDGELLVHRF
In short: as §1

PRPF8 = PRPF8 (UniProt Q6P2Q9)
In short: as §1

PSMD7 = target: T3, PSMD7 (UniProt P51665)
T3 sequence (whole entry): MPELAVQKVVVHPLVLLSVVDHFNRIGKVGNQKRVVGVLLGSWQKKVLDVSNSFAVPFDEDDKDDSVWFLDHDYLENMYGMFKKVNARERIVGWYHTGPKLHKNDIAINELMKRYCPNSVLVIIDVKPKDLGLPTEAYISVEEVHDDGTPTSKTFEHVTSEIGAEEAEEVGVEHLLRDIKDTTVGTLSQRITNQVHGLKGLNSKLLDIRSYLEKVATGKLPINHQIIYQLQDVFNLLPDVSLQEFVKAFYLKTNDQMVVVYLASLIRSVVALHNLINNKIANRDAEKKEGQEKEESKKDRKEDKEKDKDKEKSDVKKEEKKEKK
In short: as §1

UCHL1 = UCHL1 (UniProt P09936)
In short: as §1

UCHL3 = target: T4, UCHL3 (UniProt P15374)
T4 sequence (whole entry): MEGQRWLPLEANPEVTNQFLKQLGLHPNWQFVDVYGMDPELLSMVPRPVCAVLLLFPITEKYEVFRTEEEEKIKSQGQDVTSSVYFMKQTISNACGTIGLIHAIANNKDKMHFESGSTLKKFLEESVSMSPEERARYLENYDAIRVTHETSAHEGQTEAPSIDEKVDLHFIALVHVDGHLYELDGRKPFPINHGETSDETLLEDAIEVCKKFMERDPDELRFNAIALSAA
In short: as §1

UCHL5 = target: T5, UCHL5 (UniProt Q9Y5K5)
T5 sequence (whole entry): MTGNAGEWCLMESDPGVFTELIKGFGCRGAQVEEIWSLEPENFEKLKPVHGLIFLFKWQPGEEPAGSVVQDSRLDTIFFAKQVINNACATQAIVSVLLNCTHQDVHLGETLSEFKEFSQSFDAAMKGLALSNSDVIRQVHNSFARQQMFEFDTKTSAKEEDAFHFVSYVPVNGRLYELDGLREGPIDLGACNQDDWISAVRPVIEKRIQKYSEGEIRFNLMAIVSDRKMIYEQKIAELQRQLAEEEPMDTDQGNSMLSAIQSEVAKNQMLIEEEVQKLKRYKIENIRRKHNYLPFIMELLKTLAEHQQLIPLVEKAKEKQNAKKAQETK
In short: as §1

USP10 = USP10 (UniProt Q14694)
In short: as §1

USP15 = target: T6, USP15 (UniProt Q9Y4E8)
T6 sequence (whole entry): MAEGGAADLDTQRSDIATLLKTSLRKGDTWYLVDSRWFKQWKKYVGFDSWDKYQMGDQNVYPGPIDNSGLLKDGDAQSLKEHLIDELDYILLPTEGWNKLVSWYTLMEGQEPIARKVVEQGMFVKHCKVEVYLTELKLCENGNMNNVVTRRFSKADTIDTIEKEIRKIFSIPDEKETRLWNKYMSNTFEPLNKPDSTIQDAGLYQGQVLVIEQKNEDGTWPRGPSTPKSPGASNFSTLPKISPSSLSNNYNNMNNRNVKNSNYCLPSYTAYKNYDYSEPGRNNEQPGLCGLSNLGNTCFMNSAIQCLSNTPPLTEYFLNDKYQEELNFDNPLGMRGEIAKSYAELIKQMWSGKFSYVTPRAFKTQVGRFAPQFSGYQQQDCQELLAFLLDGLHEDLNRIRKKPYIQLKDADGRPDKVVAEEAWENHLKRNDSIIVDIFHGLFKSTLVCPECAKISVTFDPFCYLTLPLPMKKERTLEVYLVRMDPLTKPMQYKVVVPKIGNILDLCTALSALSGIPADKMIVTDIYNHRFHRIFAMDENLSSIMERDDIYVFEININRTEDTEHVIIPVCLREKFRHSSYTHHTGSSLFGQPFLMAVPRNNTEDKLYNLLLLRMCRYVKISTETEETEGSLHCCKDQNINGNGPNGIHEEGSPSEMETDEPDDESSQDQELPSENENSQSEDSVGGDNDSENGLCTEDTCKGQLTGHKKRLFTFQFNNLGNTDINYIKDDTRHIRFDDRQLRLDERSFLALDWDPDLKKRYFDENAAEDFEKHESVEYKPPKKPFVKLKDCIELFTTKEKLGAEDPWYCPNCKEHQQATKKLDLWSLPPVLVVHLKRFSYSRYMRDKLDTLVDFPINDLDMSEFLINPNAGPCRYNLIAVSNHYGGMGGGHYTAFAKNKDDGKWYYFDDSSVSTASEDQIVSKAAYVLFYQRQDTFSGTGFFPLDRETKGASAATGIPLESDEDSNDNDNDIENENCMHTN
In short: as §1

USP16 = USP16 (UniProt Q9Y5T5)
In short: as §1

Measured: log2 ratio of Biotin-Ahx-Ub-VS probe labelling

USP10, sequence (Q14694 whole entry): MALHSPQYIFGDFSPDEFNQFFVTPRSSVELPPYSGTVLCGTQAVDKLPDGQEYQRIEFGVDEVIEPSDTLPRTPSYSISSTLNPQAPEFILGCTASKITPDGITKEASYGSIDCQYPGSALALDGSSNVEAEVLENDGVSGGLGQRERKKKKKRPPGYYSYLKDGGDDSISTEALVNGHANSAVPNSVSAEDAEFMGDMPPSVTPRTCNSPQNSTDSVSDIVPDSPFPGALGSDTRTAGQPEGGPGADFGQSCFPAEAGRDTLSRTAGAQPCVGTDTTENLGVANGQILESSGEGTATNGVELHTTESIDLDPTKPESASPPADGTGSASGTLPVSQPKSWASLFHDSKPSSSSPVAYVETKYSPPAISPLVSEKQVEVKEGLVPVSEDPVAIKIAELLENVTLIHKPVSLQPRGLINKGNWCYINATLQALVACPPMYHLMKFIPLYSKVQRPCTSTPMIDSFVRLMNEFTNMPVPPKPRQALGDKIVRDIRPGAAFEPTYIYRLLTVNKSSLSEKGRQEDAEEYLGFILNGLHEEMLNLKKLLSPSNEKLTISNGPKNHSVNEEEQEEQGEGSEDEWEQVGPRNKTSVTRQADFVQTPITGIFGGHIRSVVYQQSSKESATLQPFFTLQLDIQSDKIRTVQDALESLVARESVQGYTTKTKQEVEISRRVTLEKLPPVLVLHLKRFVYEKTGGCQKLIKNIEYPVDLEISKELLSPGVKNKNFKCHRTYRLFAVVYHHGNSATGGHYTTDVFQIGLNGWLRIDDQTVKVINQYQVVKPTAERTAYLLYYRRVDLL
USP16, sequence (Q9Y5T5 whole entry, looked up): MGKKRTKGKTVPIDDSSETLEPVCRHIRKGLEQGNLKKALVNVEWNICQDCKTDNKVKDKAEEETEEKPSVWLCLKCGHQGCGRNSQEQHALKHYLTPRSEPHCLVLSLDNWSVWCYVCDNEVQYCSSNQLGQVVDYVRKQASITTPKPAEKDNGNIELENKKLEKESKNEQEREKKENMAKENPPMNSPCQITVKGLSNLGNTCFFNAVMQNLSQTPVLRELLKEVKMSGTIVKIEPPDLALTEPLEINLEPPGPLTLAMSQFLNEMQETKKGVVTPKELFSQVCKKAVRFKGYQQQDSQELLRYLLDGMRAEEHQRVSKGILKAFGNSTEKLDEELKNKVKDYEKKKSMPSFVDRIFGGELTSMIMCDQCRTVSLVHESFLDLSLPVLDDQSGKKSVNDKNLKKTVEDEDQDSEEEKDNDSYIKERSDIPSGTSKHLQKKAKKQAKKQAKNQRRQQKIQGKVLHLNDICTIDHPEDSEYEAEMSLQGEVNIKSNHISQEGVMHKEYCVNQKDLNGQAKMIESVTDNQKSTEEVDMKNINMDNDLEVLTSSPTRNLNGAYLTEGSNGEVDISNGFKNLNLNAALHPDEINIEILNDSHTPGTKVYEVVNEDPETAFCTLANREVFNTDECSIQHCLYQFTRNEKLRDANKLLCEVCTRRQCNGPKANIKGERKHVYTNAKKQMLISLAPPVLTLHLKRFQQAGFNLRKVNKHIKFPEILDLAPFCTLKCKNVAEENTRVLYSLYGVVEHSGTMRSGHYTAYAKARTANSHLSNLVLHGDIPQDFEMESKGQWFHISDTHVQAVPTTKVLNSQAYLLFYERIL
UCHL1, sequence (P09936 whole entry, looked up): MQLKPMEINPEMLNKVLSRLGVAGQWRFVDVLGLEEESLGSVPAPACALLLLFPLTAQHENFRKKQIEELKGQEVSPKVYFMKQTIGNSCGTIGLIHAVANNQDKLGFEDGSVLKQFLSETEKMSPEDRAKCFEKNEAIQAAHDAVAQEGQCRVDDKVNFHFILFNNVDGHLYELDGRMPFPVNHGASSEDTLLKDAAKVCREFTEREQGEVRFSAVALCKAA

Cc1ccc(N(C(=O)CCl)C2C=CS(=O)(=O)C2)cc1 (stereo not given)
inactive: OTUD6B 0.181 | OTUD7B -0.0624 | PRPF8 0.0782 | PSMD7 -0.0467 | UCHL3 0.419 | UCHL5 -0.13 | USP10 -0.0181 | USP15 -0.145 | USP16 0.19
active: UCHL1 -1.28
